Assay outcomes: PubChem, National Center for Advancing Translational Sciences (NCATS)
This is a sample that favours compounds with a hit; in the whole collection about 10% have one here.
ALOX12 inhib = inhibitors of human 12-lipoxygenase (ALOX12). P18054. purified 12-hLO, xylenol orange hydroperoxide absorbance. Potency, µM (highest dose often 57.1 µM), for the others: at the highest dose activity change, negative = inhibition, usual class: inhibitors. actives 0.12% (n = 150,000); further: potency means the concentration at half of the fitted maximal effect; nearly all actives have a fitted effect of over 55% in size
Target sequence (P18054 whole entry, looked up): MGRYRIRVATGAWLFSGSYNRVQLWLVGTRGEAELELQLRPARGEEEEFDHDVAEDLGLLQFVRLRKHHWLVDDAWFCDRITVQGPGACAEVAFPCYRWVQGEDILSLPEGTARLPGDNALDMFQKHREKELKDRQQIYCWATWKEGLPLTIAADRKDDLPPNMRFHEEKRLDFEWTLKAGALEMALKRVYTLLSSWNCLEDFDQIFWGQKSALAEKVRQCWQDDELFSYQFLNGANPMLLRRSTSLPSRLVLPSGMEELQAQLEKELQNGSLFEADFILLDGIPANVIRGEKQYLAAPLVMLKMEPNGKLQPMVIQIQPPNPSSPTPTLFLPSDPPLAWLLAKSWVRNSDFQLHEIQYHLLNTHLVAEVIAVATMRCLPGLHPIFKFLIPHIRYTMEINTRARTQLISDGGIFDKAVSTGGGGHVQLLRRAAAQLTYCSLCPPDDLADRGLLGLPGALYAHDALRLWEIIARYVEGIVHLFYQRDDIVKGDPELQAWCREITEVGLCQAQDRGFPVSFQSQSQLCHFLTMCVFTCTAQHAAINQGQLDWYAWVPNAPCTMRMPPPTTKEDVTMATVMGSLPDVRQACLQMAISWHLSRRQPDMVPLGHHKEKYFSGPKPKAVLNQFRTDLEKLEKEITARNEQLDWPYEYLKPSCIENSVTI
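Purified human 12hLO (150 nM), preincubated 15 min with compound, then 40 uM arachidonic acid for 30 min, room temperature, Hepes pH 7.0 with 0.01% Triton X-100. Hydroperoxide detected by ferrous iron/xylenol orange; 573/405 nm absorbance ratio gives reaction progress.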
aGal spleen mod = inhibitors or activators of human alpha-galactosidase in spleen homogenate | P06280 | human spleen homogenate, 4MU-alpha-Gal fluorescence, 40 min | Potency, µM (highest dose often 80 µM), without a hit: top-dose activity change, negative = inhibition, actives largely listed as inhibitors | actives 0.008% (n = 240,000) | AID 2107;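 further: potency means the concentration at half of the fitted maximal effect; 0% = enzyme with vehicle and -100% = no enzyme basal signal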
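Human spleen homogenate (1 ug) as enzyme source, 4-methylumbelliferyl-alpha-D-galactopyranoside 1 mM final, citrate/phosphate pH 5.0 with 0.01% Tween-20. Compounds 40 min at 37C, NaOH/glycine stop; fluorescence Ex 365/Em 440, Hill-fit AC50.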
PNC assembly inh = perinucleolar compartment assembly inhibition | activity change (PNC), negative = inhibition, % at 10 µM | actives 3.1% (n = 140,000) | PC3M PTB-GFP, PNC prevalence imaging, 16 h; hits give low values;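 active means readout at or below -70, meaning at least 70% loss of cells showing the perinucleolar compartment, a nuclear body marking cancer cells; inconclusive means readout between -30 and a set limit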;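 further: plate controls were DMSO wells for no effect and camptothecin positive control wells for full effect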
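PC3M cells stably expressing PTB-GFP, 750–1000 cells/well, treated 16 h at 37 °C with compound (23 nl of library stock), in duplicate. After paraformaldehyde fixation and Hoechst stain, imaged at 20x; PNC prevalence scored by image analysis.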
ALDH1A1 inh = blocks purified human ALDH1A1 activity; Purified ALDH1A1, NADH fluorescence, propionaldehyde substrate; actives 7.3% (n = 220,000); P00352; Potency, µM (highest dose often 75.3 µM), for inactives: at the top dose activity, negative = inhibition, most hits filed as inhibitors; active means well fitted inhibition curve with a large enough effect, not every such curve was filed as active; inconclusive means small, poorly fitted or top-dose-only effect, or another doubt; inactive means no such curve, though single readings can be large or run the other way;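 further: potency means the concentration at half of the fitted maximal effect; plate controls were no enzyme wells and a reference inhibitor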
HPGD inh = HPGD (human) dehydrogenase inhibition; P15428; purified HPGD, NADH fluorescence kinetic, PGE2 substrate; actives 4.3% (n = 150,000); Potency, µM, without a hit: at the top dose activity change, negative = inhibition, actives largely listed as inhibitors; active means well fitted inhibition curve with a large enough effect, not every such curve was filed as active; inconclusive means small, poorly fitted or top-dose-only effect, or another doubt; inactive means no such curve, though single readings can be large or run the other way; further: potency means the concentration at half of the fitted maximal effect
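20 nM HPGD preincubated 15 min at room temperature with compound in 50 mM Tris-HCl pH 8, 0.01% Tween 20. Started with 1 mM NAD+ and 30 uM prostaglandin E2; NADH fluorescence (360/450 nm) read 5 times over 30-s intervals, last minus first.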
GLA inh pH 4.5 = alpha-galactosidase A (human) inhibition, pH 4.5. 230,000 tested, under 10 active. purified enzyme, 4-MU-alpha-Gal fluorescence, pH 4.5. activity change, negative = inhibition, % at 105 µM. AID 1467;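 further: 0% = full activity with enzyme and -100% = basal without enzyme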
An asterisk follows results filed as active; ? = inconclusive; / = no result given; [ ] = another dose, or the depositor's remark. Unless noted, the call rests on the fitted dose curve; in most records, active means well fitted curve in the direction sought with a large enough effect; inconclusive means small, poorly fitted or top-dose-only effect, or another doubt; inactive means no such curve, though single readings can be large; an effect the other way counts as inactive or inconclusive. Unless noted, on the % scale 0 is the no-effect control and ±100 the full control effect.

SMILES	ALOX12 inhib	aGal spleen mod	PNC assembly inh	ALDH1A1 inh	HPGD inh	GLA inh pH 4.5
CCCOc1ccc(C(=O)C(c2ccccc2)N2CCOCC2)cc1 (stereo not drawn)	-4.8%	4.0%	-5.7	12.6µM*	?	8.1
Cn1nnc(NC(=S)NC(=O)Cc2ccccc2)n1	/	3.3%	/	?	/	0.8
CN(/N=C/c1cc(Cl)cc(Cl)c1O)c1c(Cl)cccc1[N+](=O)[O-]	/	-1.0%	/	4.1%	/	-6.6
O=C(C/C=N/OCc1ccccc1F)c1cnc(-c2ccc(Cl)cc2)s1	-5.5%	-6.7%	-10.9	22.4µM*	-13.8%	7.9
Cc1ccc(N=C2NC(=O)C(CC(=O)NCc3ccccc3)S2)cc1C (stereo not drawn)	1.6%	9.1%	13.6	25.1µM*	-15.3%	3.0
CCC[C@H]1C[C@H](C(=O)N[C@@H]([C@H]2O[C@@H](SC)[C@@H](O)[C@@H](O)[C@@H]2O)[C@H](C)Cl)N(C)C1	-1.5%[25.6 µM]	-1.6%[29.1 µM]	/	11.3%[20.9 µM]	-11.6%	3.2
C[C@@H](O)CCC[C@H](O)/C=C/[C@H]1[C@H](O)CC(=O)[C@@H]1C/C=C\CCCC(=O)O	0.1%	-13.1%	/	9.0%	0.1%	-0.8
CCCCOc1ccc(C(O)(CC)CCN2CCOCC2)cc1 (stereo not drawn)	3.7%	3.0%	?	7.94µM*	-6.6%	-14.5
O=C(CC1Sc2ncnn2C1=O)Nc1ccc(Cl)cc1 (stereo not drawn)	/	-1.3%	/	7.94µM*	/	-3.4
c1cncc(-c2nc(-c3ccco3)cs2)c1	-3.5%	-2.8%	9.2	1.26µM*	?	-6.4
CCOC(=O)c1cccc(-n2c(C)cc(C=O)c2C)c1	-2.6%	4.1%	?	11.2µM*	-0.7%	-2.2
O=[N+]([O-])c1cc(Cc2ccccc2)cc(C=Nc2ccc(N3CCOCC3)cc2)c1O	-2.0%	8.4%	-21.4	?	5.01µM*	-15.9
CCC/C=C(\CCC)C(NC(=O)c1ccc(-c2ccccc2)cc1)c1ccc(C(=O)OC)cc1 (stereo not drawn)	5.7%	14.8%	/	2.8%	-26.5%	-4.2
COc1ccc(C(=O)NCC(=O)N=Nc2c(O)n(Cc3ccccc3)c3ccccc23)cc1OC	0.8%	-3.1%	-16.8	17.8µM*	-6.4%	2.0
O=C(COc1ccc2ccccc2c1)Nc1ccc2c3c(cccc13)CC2	1.5%	-5.5%	?	0.1%	-21.7%	1.2
CC(=O)c1ccc(NC(=O)CSc2nnc(Cc3cccn3C)n2-c2ccc(F)cc2)cc1	-3.3%	-5.8%	?	12.6µM*	1.0%	-4.1
Cc1cccc2cc(CN(Cc3cccs3)Cc3nnnn3Cc3ccccc3)c(=O)[nH]c12	-7.2%	9.0%	-3.0	2.82µM*	-29.5%	-11.1
COc1ccccc1NS(=O)(=O)c1ccc(OC)c(OC)c1	1.0%	-1.9%	-27.9	2.1%	-5.2%	6.2
CNC1=CN=C(c2ccccc2)c2cc(Cl)ccc2N1	-1.4%[0.00818 µM]	-8.7%	/	11.8%	-11.2%	-1.9
COC(=O)c1ccc(NC(=O)CSc2nccn2CCc2ccccc2)cc1	7.6%	-7.1%	-17.1	20µM*	-22.5%	1.5
CCC(C)Sc1nc2c(c(=O)[nH]c(=O)n2C)n1CC(O)COc1ccccc1C (stereo not drawn)	-7.3%	4.3%	-28.3	14.1µM*	39.8µM*	-4.0
NS(=O)(=O)c1ccc(CNS(=O)(=O)c2cccc3nonc23)cc1	/	0.5%	/	/	/	-0.4
CCN(CC)C(=O)c1sc(NC(=O)c2cc(-c3ccc(C)s3)nc3ccccc23)c(C(=O)OC)c1C	-6.2%	-2.9%	?	?	?	-0.7
CCOC(=O)Cc1ccc(NC(=O)c2ccccc2Br)cc1	/	-1.0%	/	-14.5%	/	3.5
c1ccc(-n2c(SCc3nc(-c4cccs4)no3)nnc2-c2ccco2)cc1	-17.6%	-1.1%	?	7.08µM*	31.6µM*	-12.8
SMILES	ALOX12 inhib	aGal spleen mod	PNC assembly inh	ALDH1A1 inh	HPGD inh	GLA inh pH 4.5
COCC1=C2c3ccccc3[C@@H]3CNC(=O)C3(C(=O)OC)C[C@@H]2n2c(=O)n(-c3ccccc3)c(=O)n2C1 (stereo partly drawn)	2.4%	-2.5%	/	-0.2%	-16.8%	-8.9
CC1CN(C(=O)/C=C/c2ccc([N+](=O)[O-])s2)CC(C)O1 (stereo not drawn)	/	-0.3%	/	?	/	-2.7
COc1ccccc1/C=C/C(=O)OCC(=O)c1c(N)n(C)c(=O)n(C)c1=O	0.5%	-2.9%	-29.9	?	?	3.2
Cn1cccc1C(=O)N1CCC2(CC1)CCN(c1ccncc1)CC2	-3.4%	5.8%	/	7.2%	-1.0%	/
Cc1nn(C)c(C)c1S(=O)(=O)NC1CCCC1	-0.2%	11.9%	-15.6	-0.7%	-0.7%	-12.1
C[C@@H](C(=O)N[C@@H](CO)Cc1ccccc1)[C@@H]1C[C@@]1(C)[C@@H](NC(=O)OCc1ccccc1)c1ccccc1	-2.7%	11.7%	/	2.9%	-4.3%	-20.7
CCOc1ccc(-c2cn(-c3cccc(SC)c3)c(=O)[nH]2)cc1	-10.4%	0.6%	146.5	?	-6.9%	0.8
COc1ccc2cnn(CCOc3cc(C)ccc3C(C)C)c(=O)c2c1OC	-6.1%	-0.2%	-113.4*	-4.5%	-15.7%	-8.0
Cn1sc(NC(=O)c2ccc(Cl)cc2)nc1=O	4.8%	0.5%	-8.3	22.4µM*	?	-5.5
CN1CC[C@H](CN2c3ccccc3Sc3ccccc32)C1	4.2%[11.4 µM]	/	/	6.0%[13.5 µM]	-5.6%	/
Cc1cccc(NC(=O)COC(=O)CNC(=O)C2CCCCC2)c1	-1.5%	-0.9%	-8.2	?	-11.7%	-6.3
O=C(NCc1cccs1)c1ccc(Cl)s1	3.6%	6.9%	-3.4	10.1%	15.8µM*	5.4
CC(=O)OCC1OC(n2cnc3c(Cl)nc(Cl)nc32)C(OC(C)=O)C1OC(C)=O (stereo not drawn)	0.1%	8.5%	/	?	-19.4%	0.0
Cc1cc(SC#N)cc(C)c1NC(=O)CCl	-0.2%	-8.5%	-115.1*	?	?	-3.5
Cc1ccc2nc(C(F)OC(F)(F)F)[nH]c2c1 (stereo not drawn)	-13.0%	-2.0%	-15.8	0.708µM*	?	8.1
Cc1cccc2nc(=S)n(C(=O)c3ccco3)n12	13.2%	8.0%	?	4.74µM*	?	2.4
CC(=O)OCC1O[C@@H](O[C@@H]2C[C@H]3C(C)(C)[C@H](OC(C)=O)CC[C@]3(C)[C@H]3CC[C@]45C[C@]4(CC[C@H]5[C@@H](C)C[C@@H](O)[C@H](O)C(C)(C)O)[C@@]32C)[C@H](O)[C@@H](O)[C@@H]1O (stereo partly drawn)	16.1%	-20.7%	-114.6*	-6.0%	-13.0%	5.3
COC(=O)c1ccc(CSc2cc(C)c3cccc(C)c3n2)o1	/	35.5µM*	/	?	/	14.7
Cc1noc(C)c1-c1cncnc1-n1ccnc1	/	16.0%	/	8.1%	/	/
O=C(CSc1nnc(-c2cccs2)n1CC1CCCO1)c1cc2ccccc2o1 (stereo not drawn)	-12.3%	0.0%	-28.5	28.2µM*	?	1.1
CCCc1[nH]n(-c2ccc([N+](=O)[O-])cc2)c(=O)c1C=NCCc1c[nH]c2ccccc12	15.0%	1.2%	16.3	3.0%	-24.5%	-7.9
CCOc1ccc(NC2=CC(=O)CC(c3ccco3)C2)cc1 (stereo not drawn)	/	0.9%	/	-10.6%	/	7.1
